DT40 TDP1 no CPT = qHTS for Inhibitors of human tyrosyl-DNA phosphodiesterase 1 (TDP1): qHTS in cells in absence of CPT | Potency, µM (highest dose often 46.2 µM), without a hit: at the top dose activity change, negative = growth inhibition, usual class: inhibitors | 420,000 tested, 15% active | DT40 Tdp1-/- hTDP1 cells, no CPT, ATP luminescence, 48 h; also: potency is read from the fitted curve at half-maximal effect; nearly all actives have a fitted effect of over 55% in size
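Stably hTDP1-transfected Tdp1-null chicken DT40 cells were treated with library compounds minus camptothecin and grown for at least 48 hr at 37 °C, after which cellular ATP was quantified by luminescence.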
DT40 TDP1 CPT = qHTS for Inhibitors of human tyrosyl-DNA phosphodiesterase 1 (TDP1): qHTS in cells in presence of CPT; chicken DT40 Tdp1-/-;hTDP1 cells + 20 nM CPT, ATP luminescence, 48 h; Potency, µM (top dose mostly 46.2 µM), for the others: at the top dose activity change, negative = growth inhibition, hits mostly inhibitors; 420,000 tested, 12% active; AID 686979, 2013; also: potency is read from the fitted curve at half-maximal effect; nearly all actives have a fitted effect of over 55% in size
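Chicken DT40 Tdp1-/- cells complemented with human TDP1, 400 cells/well, exposed to compounds plus 20 nM camptothecin for at least 48 h at 37 C; viability read as ATP content by CellTiter-Glo luminescence.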
IL-1B inflam inh = qHTS for Inhibitors of Inflammasome Signaling: IL-1-beta AlphaLISA Primary Screen; THP-1 LPS/ATP IL-1B secretion, AlphaLISA, 16 h; stronger effect = lower value; 360,000 tested, 4.7% active; activity change, % at 57.5 µM; in the data active = activity change below about -50%; inconclusive = mostly about -30% to -49%
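Secreted IL-1B measured by AlphaLISA bead assay after 16 h compound exposure of THP-1 cells; compounds (final up to 57.5 uM) added 1 h before LPS (250 ng/mL) and ATP (1.25 mM) stimulation; lower signal means less secretion.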
HT1080 IDH1KD tx = qHTS for induction of synthetic lethality in tumor cells producing 2HG: qHTS for the HT-1080-IDH1KD cell line. 360,000 tested, 2% active. HT-1080 IDH1 knockdown viability, ATP luminescence, 48 h. Potency, µM (highest dose often 46.1 µM), inactives show top-dose activity, negative = toxicity, actives largely listed as cytotoxic;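 also: potency is read from the fitted curve at half-maximal effect; 0% = DMSO wells and -100% = cell-free medium wells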
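Using the IDH1-knockdown HT-1080 line run in the same batch and compound series as the NT line, viability after 48 h at 37 °C was determined by CellTiter-Glo luminescence and expressed as % activity.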
HT1080-NT tox = qHTS for induction of synthetic lethality in tumor cells producing 2HG: qHTS for the HT-1080-NT fibrosarcoma cell line | 360,000 tested, 1.6% active | Potency, µM (top dose mostly 46.1 µM), inactives show at the highest dose activity, negative = less viability, actives largely listed as cytotoxic | HT-1080-NT fibrosarcoma viability, CellTiter-Glo ATP luminescence, 48 h | AID 686970, 2013;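 also: NT is the 2HG producing partner of a matched IDH1 knockdown line; potency is read from the fitted curve at half-maximal effect; 0% = DMSO-treated cells and -100% = media-only wells without cells; nearly all actives have a fitted effect of over 55% in size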
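Toxicity toward the 2HG-producing NT line was scored as %Activity, normalised to DMSO and no-cell wells, from CellTiter-Glo luminescence after 48 hours' treatment.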
* marks the source's active call; other numbers are inactive results; ? = inconclusive; nt = no result given. Only some compounds are listed: those with a hit (about 19% of all), similar ones and a draw of the others. Unless noted, calls follow the shape of the dose curve; as a rule, active = well fitted curve in the direction sought with a large enough effect; inconclusive = small, poorly fitted or top-dose-only effect, or another doubt; inactive = no such curve, though single readings can be large; an effect the other way counts as inactive or inconclusive. Unless noted, % is scaled to controls: 0 for no effect and ±100 for the full control effect.

SMILES | DT40 TDP1 no CPT | DT40 TDP1 CPT | IL-1B inflam inh | HT1080 IDH1KD tx | HT1080-NT tox
CNc1snc(C)c1C(=O)OCC(=O)N(C)c1ccccc1 | ? | -24% | 43 | 1% | 12%
Cc1ccccc1-c1cc2nc(Nc3ccc(F)cc3)n(C)c(=O)c2s1 | 23µM* | ? | -15 | ? | ?
C=CCOc1ccc(Br)cc1CNCC | -7% | -12% | -10 | 5% | -1%
CN1c2ccccc2N(C)C1(C)c1cccc2ccccc12 | 3.3µM* | 5.8µM* | 40 | -3% | 0%
c1ccc(-c2ccc(CNC3CC3)cc2)cc1 | 0% | ? | -87* | -6% | 6%
Cc1cc(C)cc(NC(=O)CSc2nncn3c2cc2occc23)c1 | ? | -25% | nt | nt | nt
CC(C)(C)OC(=O)CNC(=O)c1[nH]cnc1C(=O)NCCCCCNC(=O)OC(C)(C)C | 15µM* | 23µM* | 1 | -22% | -10%
CCCCNC(=O)N1CCN(c2ccnc3cc(Cl)ccc23)CC1 | 13µM* | 21µM* | -22 | 3% | -3%
CCOC(=O)c1[nH]c(C)c(/C(O)=C2\C(=O)C(=O)N(CCCN3CCOCC3)C2c2cccs2)c1C (configuration not stated) | -11% | 24% | 9 | 21µM* | 9.2µM*
COc1cc(C2C3=C(CC(C)(C)CC3=O)N(C)C3=C2C(=O)CC(C)(C)C3)cc(Br)c1O | -15% | -6% | -8 | -3% | -2%
COc1ccc(CCNC(=O)CSC2=NS(=O)(=O)c3cc(F)ccc3N2)cc1OC | ? | -11% | ? | -2% | -7%
Cc1cnn(Cc2cccnc2)c1N | -13% | 10% | 10 | 6% | 6%
CCCOc1ccc(F)cc1-c1cc(C(=O)NC2CCCCC2)[nH]n1 | ? | -7% | -5 | -1% | -20%
CC[C@@]1(C(=O)OC)N[C@H](CN(C)C(=O)Nc2ccc(C)cc2)[C@@H]2C(=O)N(C)C(=O)[C@@H]21 | 8% | 2% | 34 | 7% | 7%
Cc1ccc(NC(=O)CN(C)C2CCCCC2)cc1Br | 18µM* | ? | -12 | -18% | -19%
CC(=O)OCC1(C)CN(c2ccccc2)N(C(=O)c2ccc(C(C)(C)C)cc2)C1=O (configuration not stated) | ? | ? | -2 | ? | ?
Cc1ccc(C)c(C(=O)COC(=O)CN2C(=O)C3C4C=CC(C4)C3C2=O)c1 (configuration not stated) | 6% | -24% | 17 | 3% | 9%
CCOc1ccc(C2CC(=O)Nc3c2c(=O)nc(SCc2ccccc2C)n3C)cc1OC (configuration not stated) | 5.8µM* | 9.2µM* | nt | nt | nt
CCCS(=O)(=O)N1CC(=O)N(c2cc(C)ccc2C)C(C)(C(=O)NC2CCCCCC2)C1 (configuration not stated) | -7% | -11% | nt | nt | nt
CCOc1ccccc1NC(=O)C(CC(C)C)NC(=O)C1CCC(C)CC1 (configuration not stated) | ? | 18µM* | 10 | 0% | 20%
Cc1ccc(N=C2S/C(=C/c3cccc(OCC(=O)O)c3)C(=O)N2C)cc1C | 0% | -2% | 9 | -7% | -5%
C/C(=N\NC(=O)C(=O)Nc1ccc(C)c(Cl)c1)c1ccncc1 | 2.3µM* | 1.6µM* | -4 | 22% | 25%
CC(C)(C)S(=O)N1Cc2cc(C(=O)NCCCN3CCOCC3)nc(-c3cccc(-c4cc5ccccc5o4)c3)c2[C@@H]1CCO (some centres not stated) | 18µM* | 13µM* | -9 | ? | ?
CCc1c(C#N)c(SCCC(=O)Nc2ccc(F)cc2)nc2c1C(=O)CC(C)(C)C2 | ? | 16µM* | -30 | ? | ?
COc1cc2cc(CCOC(=O)c3ccc(F)cc3)oc(=O)c2cc1OC | -2% | -16% | -3 | 1% | -9%
SMILES | DT40 TDP1 no CPT | DT40 TDP1 CPT | IL-1B inflam inh | HT1080 IDH1KD tx | HT1080-NT tox
CC(Oc1cccc(Cl)c1)C(=O)Nc1cc(S(=O)(=O)N2CCCCC2)ccc1N1CCOCC1 (configuration not stated) | ? | ? | -5 | -24% | -10%
COc1cccc(NC(=O)Cn2c(SCC(=O)N3CCOCC3)nc3ccccc32)c1 | -9% | -5% | -14 | -3% | 26%
Cc1ccc(NC(=O)C2CCN(S(=O)(=O)c3ccc4c(c3)CC(C)N4C(=O)C3CCC3)CC2)nc1 (configuration not stated) | ? | 16µM* | -81* | ? | -26%
O=C(c1cccc(OC2CCN(Cc3cc(F)cc(F)c3)CC2)c1)N1CCCC1 | ? | ? | 4 | -5% | 0%
S=C(Nc1cccc(Cl)c1)NC1CCCCC1 | -29% | -9% | -15 | -22% | -15%
Cc1cccc(C)c1NC(=O)C1(C)CSCC(=O)N1Cc1cccc(C(F)(F)F)c1 (configuration not stated) | 26µM* | ? | -19 | 1% | 8%
Cc1ccccc1C(=O)N/N=C1/SCC(=O)N1Cc1ccccc1 | -23% | 2% | 0 | 2% | -17%
CCOc1ccc(-n2nc(CO)c(C(=O)NCc3cccs3)n2)cc1 | 16µM* | ? | nt | nt | nt
O=C(C1CCCO1)N1CCN(C(=S)Nc2cc(F)cc(F)c2)CC1 (configuration not stated) | 2% | -6% | -19 | -2% | 4%
CCn1c(C(=O)NCc2cc(Br)ccc2OC)cc2oc3ccccc3c21 | ? | 23µM* | nt | nt | nt
Cc1ccc2nc(NC3=NCN(Cc4cccnc4)CN3)nc(C)c2c1 | -4% | -12% | -3 | -23% | 0%
CCOC(=O)c1c(NC(=O)c2ccccc2N(C)S(=O)(=O)c2ccccc2)sc2c1CCCC2 | 21µM* | ? | -9 | 9.2µM* | ?
CC(C)[C@H](NC(=O)[C@@H]1Cc2c([nH]c3ccccc23)C2c3ccccc3C(=O)N21)C(=O)NCC1CCCO1 (some centres not stated) | ? | ? | -7 | -8% | 0%
Cn1c2c(c3ccccc31)CCN(CCCCN1CCN(c3ccccc3)CC1)C2=O | ? | ? | -62* | ? | -14%
CC1CC(C)CN(S(=O)(=O)c2cccc(C(=O)N3CCN(c4ccc(F)cc4)CC3)c2)C1 (configuration not stated) | 21µM* | ? | -22 | -23% | -2%
Cc1ccccc1NC(=O)CN1C(=O)NC2(CCc3ccccc32)C1=O (configuration not stated) | -13% | -4% | -10 | 1% | -7%
O=C(CSc1cccc[n+]1[O-])CSc1cccc[n+]1[O-] | 9.2µM* | 1µM* | -20 | 0.52µM* | 1µM*
Cc1ccc(CSC2=Nc3ccccc3C3=NC(CC(=O)NCc4cccs4)C(=O)N23)cc1 (configuration not stated) | 16µM* | 16µM* | nt | nt | nt
O=c1oc(-c2ccc([N+](=O)[O-])cc2)nc2ccccc12 | -24% | ? | -7 | 13% | 15%
Cc1nc2ccc(NC(=O)C3(C)CCCN(C(C)C)C3)cc2o1 (configuration not stated) | -18% | -14% | 81 | 0% | 27%

Compound activity (PubChem BioAssay)
